The target in test [1] is Paired box protein Pax-6 (Homo sapiens) (UniProt P26367). The test is described as follows: ATG_Pax6_CIS: Attagene CIS-FACTORIAL HepG2 Assay for human Paired Box 6 (PAX6) (AID 2282956). The note with it: HepG2 CIS-FACTORIAL PAX6 reporter transcription, RNA readout; actives raise or lower the signal. In short, it runs like this:
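Transient MRTU transfection of HepG2 → compound exposure 24 h → TriZol RNA, oligo(dT) RT → PCR, 6-FAM primer extension, HpaI cut → capillary electrophoresis; activity fitted both directions against DMSO.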

Test [2] is described as follows: ATG_PPRE_CIS: Attagene CIS-FACTORIAL HepG2 Assay for human Peroxisome Proliferator-activated Response Element (PPRE) (AID 2282958). To be noted: HepG2 PPRE cis-element reporter, Attagene transcription factor profiling; actives raise or lower the signal. The gist of the method: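 Cells are first transfected transiently with the multiplexed reporter library, then dosed for 24 h. Total RNA is reverse-transcribed, amplified, fluorescently end-labeled and HpaI-cut before capillary electrophoresis; activity is fitted bidirectionally against DMSO controls.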

Test [3] can be described thus: ATG_RORE_CIS: Attagene CIS-FACTORIAL HepG2 Assay for human RAR-related Orphan Receptor Element (RORE) (AID 2282959). To be noted: HepG2 Attagene cis-factorial RORE reporter, mRNA; actives raise or lower the signal. The gist of the method: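 Cells were HepG2 carrying transfected cis-regulated reporter constructs, dosed for 24 hours. Total RNA was reverse-transcribed and reporter cDNA amplified, fluorescently labeled and sized by capillary electrophoresis. Activity was fitted bidirectionally relative to DMSO.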

Test [4] in a line: ATG_Sox_CIS: Attagene CIS-FACTORIAL HepG2 Assay for human SRY-box transcription factor (SOX) (AID 2282960). To be noted: HepG2 Attagene cis-factorial SOX reporter, mRNA; actives raise or lower the signal. The gist of the method:
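Transient MRTU transfection of HepG2; 24 h compound incubation; TriZol RNA, oligo(dT) RT, PCR, 6-FAM primer extension, HpaI cut, CE. Bidirectional fit, DMSO = baseline.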

In test [5] the target is Transcription factor Sp1 (Homo sapiens) (UniProt P08047). The test is described as follows: ATG_Sp1_CIS: Attagene CIS-FACTORIAL HepG2 Assay for human Specificity Protein 1 (Sp1) (AID 2282961). To be noted: HepG2 Sp1 cis-reporter transcription, actives raise or lower the signal. In short, it runs like this:
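Endogenous Sp1 activity was gauged in human liver HepG2 cells bearing transfected reporter units under a cis-regulating promoter. After 24 h dosing, reporter mRNA was quantified by RT-PCR with capillary electrophoresis, and activity fitted bidirectionally versus DMSO.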

Test [6] can be described thus: ATG_SREBP_CIS: Attagene CIS-FACTORIAL HepG2 Assay for human Sterol Regulatory Element Binding (SREBP) (AID 2282962). To be noted: HepG2 Attagene cis-factorial SREBP reporter, mRNA; actives raise or lower the signal. The gist of the method: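 Transfected HepG2 (cis-regulated reporter library, endogenous TFs) → compound 24 h → total RNA → oligo(dT) RT → reporter-specific PCR → FAM primer extension, HpaI cut → CE fluorescence. Fit bidirectional vs DMSO.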

Test [7] in a line: ATG_TA_CIS: Attagene CIS-FACTORIAL HepG2 Assay for human TA Basal Promoter (AID 2282964). To be noted: HepG2 Attagene CIS-factorial TA basal promoter reporter; actives raise or lower the signal. In short, it runs like this: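 Fluorescence from labelled RT-PCR reporter fragments, separated by capillary electrophoresis, gives the signal. Cells: HepG2 transiently carrying multiple reporter units, 24 h chemical dosing. Gain or loss relative to DMSO.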

The nature of test [8]: ATG_TCF_b_cat_CIS: Attagene CIS-FACTORIAL HepG2 Assay for human T-Cell-Factor with beta-catenin (TCF/b-cat) (AID 2282965). To be noted: HepG2 TCF/beta-catenin cis-reporter transcription, actives raise or lower the signal. In short, it runs like this:
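Measured: reporter mRNA in HepG2 transiently transfected with cis-promoter reporter units, 24 h after chemical addition. Fitting was bidirectional, DMSO as negative control.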

For test [9], the target named is Signal transducer and activator of transcription 3 (Homo sapiens) (UniProt P40763). The test is described as follows: ATG_STAT3_CIS: Attagene CIS-FACTORIAL HepG2 Assay for human Signal Transducer and Activator of Transcription 3 (STAT3) (AID 2282963). To be noted: HepG2, Attagene cis-factorial STAT3 reporter transcription; actives raise or lower the signal. In short, it runs like this:
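Endogenous STAT3-responsive cis-element activity was read in transiently transfected HepG2 cells after 24 h treatment. Reporter transcripts were quantified via RT-PCR and capillary electrophoresis, with DMSO as negative control and bidirectional curve fitting.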

Molecules are shown by their SMILES. Calls of active or inactive are those of the source. How the source made its calls: active means hit-call score of the fitted dose curve at least 0.9, where 1 is the maximum; inactive means score below 0.9.

The AC50 is the concentration at which the activity in the assay is half-maximal.

Transcription factor Sp1 (Homo sapiens), sequence (P08047 whole entry, looked up): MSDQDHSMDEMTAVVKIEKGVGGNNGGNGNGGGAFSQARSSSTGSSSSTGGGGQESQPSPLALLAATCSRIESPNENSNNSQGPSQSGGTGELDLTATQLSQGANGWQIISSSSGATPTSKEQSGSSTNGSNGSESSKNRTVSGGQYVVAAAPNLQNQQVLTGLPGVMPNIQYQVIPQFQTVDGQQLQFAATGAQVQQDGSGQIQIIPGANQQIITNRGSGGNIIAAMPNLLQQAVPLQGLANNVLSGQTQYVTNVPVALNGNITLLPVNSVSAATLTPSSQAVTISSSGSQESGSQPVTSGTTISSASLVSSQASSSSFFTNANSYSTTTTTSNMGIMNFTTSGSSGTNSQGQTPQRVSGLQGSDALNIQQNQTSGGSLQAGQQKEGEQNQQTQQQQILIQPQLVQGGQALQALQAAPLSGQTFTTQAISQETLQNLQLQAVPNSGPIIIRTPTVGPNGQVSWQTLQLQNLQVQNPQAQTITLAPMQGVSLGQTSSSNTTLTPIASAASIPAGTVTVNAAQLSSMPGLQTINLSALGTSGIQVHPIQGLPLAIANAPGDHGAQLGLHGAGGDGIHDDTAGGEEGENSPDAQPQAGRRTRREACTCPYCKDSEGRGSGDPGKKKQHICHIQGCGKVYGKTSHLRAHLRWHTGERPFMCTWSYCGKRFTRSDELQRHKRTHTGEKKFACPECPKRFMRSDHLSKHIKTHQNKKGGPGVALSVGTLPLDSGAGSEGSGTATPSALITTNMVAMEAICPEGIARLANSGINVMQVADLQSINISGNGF
Signal transducer and activator of transcription 3 (Homo sapiens), sequence (P40763 whole entry, looked up): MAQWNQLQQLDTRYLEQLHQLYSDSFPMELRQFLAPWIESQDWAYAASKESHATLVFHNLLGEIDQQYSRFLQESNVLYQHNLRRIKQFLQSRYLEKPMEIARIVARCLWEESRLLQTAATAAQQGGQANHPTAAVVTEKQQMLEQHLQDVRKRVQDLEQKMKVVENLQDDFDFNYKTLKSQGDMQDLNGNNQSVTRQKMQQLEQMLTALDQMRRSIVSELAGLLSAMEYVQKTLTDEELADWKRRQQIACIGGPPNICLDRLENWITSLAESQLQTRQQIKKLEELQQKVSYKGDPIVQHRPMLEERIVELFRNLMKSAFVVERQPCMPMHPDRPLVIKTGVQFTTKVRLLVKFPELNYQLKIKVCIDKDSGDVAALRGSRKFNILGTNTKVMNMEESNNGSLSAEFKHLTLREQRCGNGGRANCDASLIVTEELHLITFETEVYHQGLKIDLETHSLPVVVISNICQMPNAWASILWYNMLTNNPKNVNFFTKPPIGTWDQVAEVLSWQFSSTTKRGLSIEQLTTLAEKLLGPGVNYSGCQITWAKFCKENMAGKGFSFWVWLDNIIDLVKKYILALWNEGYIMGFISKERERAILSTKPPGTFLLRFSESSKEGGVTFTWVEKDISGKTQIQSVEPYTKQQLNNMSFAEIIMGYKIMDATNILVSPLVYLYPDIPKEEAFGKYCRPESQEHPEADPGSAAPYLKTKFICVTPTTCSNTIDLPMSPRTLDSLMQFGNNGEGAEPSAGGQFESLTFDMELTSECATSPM
Paired box protein Pax-6 (Homo sapiens), sequence (P26367 whole entry, looked up): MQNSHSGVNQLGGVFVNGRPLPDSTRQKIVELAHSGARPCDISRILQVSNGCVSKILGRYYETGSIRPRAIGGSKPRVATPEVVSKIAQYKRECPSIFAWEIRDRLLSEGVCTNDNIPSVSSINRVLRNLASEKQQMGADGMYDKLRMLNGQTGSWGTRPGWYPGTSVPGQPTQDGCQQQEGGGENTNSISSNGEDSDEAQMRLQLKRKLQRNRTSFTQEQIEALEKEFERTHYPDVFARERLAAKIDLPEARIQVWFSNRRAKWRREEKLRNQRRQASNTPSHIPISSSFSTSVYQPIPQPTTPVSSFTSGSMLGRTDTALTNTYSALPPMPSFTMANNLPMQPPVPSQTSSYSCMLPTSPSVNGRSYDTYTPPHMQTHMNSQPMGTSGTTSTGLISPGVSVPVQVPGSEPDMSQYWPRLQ

Turning to `Cc1ccc2sc3cccc(C)c3c2c1`, the molecule was classed as inactive in [1], in test [2], in [3], in test [4], in test [5] and in [6]. In addition, the molecule was classed as inactive in [7] and in [8].

As for `COC(C(=O)O)c1ccccc1` (stereo not drawn), the molecule was called inactive in [1], in test [2], in test [3], in test [4], in test [5] and in [6]. The result in test [9], in test [7] and in test [8] was inactive.

On to `Cc1ccc(C(=O)c2cc(O)c(O)c([N+](=O)[O-])c2)cc1`, for which the outcome in [1], in [4], in [5], in test [6], in [9] and in test [8] was inactive. Moreover, the AC50 in test [2] is 21.8 µM (active).

With `Clc1sc(Cl)c(Cl)c1Cl`, the call in test [1], in test [2], in [3], in test [4], in test [5] and in test [6] was inactive. Further, the call in [9], in [7] and in test [8] was inactive.

Take `Cc1cc(C2(c3cc(C)c(O)cc3C)OS(=O)(=O)c3ccccc32)c(C)cc1O`: the result in [1], in test [3], in test [4], in test [5], in [6] and in [9] was inactive. Besides, the result in test [8] was inactive.

As to `O=CCCc1ccccc1`, the result in test [1], in [4], in test [5], in test [6], in [9] and in [8] was inactive.

With `CCN(CC)CCOC(=O)c1ccc(N)cc1`, the outcome in [1], in test [3], in [4], in [5], in [6] and in test [7] was inactive. In test [8], the molecule was called inactive.

In the case of `CN(C)C(=N)N=C(N)N`, the outcome in test [1], in [2], in test [4], in test [5], in test [6] and in [7] was inactive. Further, the call in test [8] was inactive.

Consider `C=C(C)C(=O)O[C@H]1C[C@@H]2CC[C@@]1(C)C2(C)C`, for which the call in test [1], in test [3], in test [4], in test [5] and in test [9] was inactive. Moreover, the concentration at half-maximal activity (AC50) was 75.3 µM (active) in test [2], 175 µM (active) in test [6] and 138 µM (active) in [8].

For `Cc1cccc(C)c1[N+](=O)[O-]`, the molecule was called inactive in [1], in test [2], in test [3], in [4], in test [5] and in test [6]. In addition, the outcome in [9], in test [7] and in [8] was inactive.

As for `CCCCCCC#CC(=O)OC`, the molecule was called inactive in test [1], in test [2], in test [3], in test [4], in test [6] and in test [9]. Besides, the molecule was called inactive in test [7] and in test [8].

Turning to `Cc1ccc(C=O)cc1`, the outcome in [1], in test [2], in test [3], in [4], in test [5] and in test [6] was inactive. Moreover, the molecule was classed as inactive in test [9], in test [7] and in test [8].

Turning to `COC(=O)C1=C(C)NC(C)=C(C(=O)OCCN(C)Cc2ccccc2)C1c1cccc([N+](=O)[O-])c1` (stereo not drawn), the AC50 in test [1] was 20.5 µM (active). Further, the result in test [2], in [4], in test [5], in test [6], in test [9] and in test [7] was inactive. Further, the result in test [8] was inactive.

Regarding `Cc1ccc(C(=O)O)o1`, the molecule was classed as inactive in [1], in [2], in test [3], in test [4], in [5] and in [6]. Also, the outcome in test [9], in test [7] and in test [8] was inactive.

Regarding `CCCCCCOC(=O)CCCCC`, the outcome in test [1], in test [3], in test [4], in test [5], in test [6] and in test [9] was inactive. The molecule was called inactive in test [7] and in [8].

For the molecule `CN(C)CCCN`, the outcome in [1], in test [2], in test [4], in test [5], in test [6] and in test [9] was inactive. Further, the call in test [7] and in test [8] was inactive.

In the case of `Cc1ccc(O)c(C(C)(C)C)c1`, the figures for the concentration at half-maximal activity (AC50) in test [1], in test [3] and in [6] were 138 µM (active), 162 µM (active) and 100 µM (active), respectively. Also, the molecule was called inactive in test [2], in test [4], in [9], in test [7] and in test [8].

For the molecule `C#C[C@]1(O)CC[C@H]2[C@@H]3CCC4=Cc5oncc5C[C@]4(C)[C@H]3CC[C@@]21C`, the half-maximal activity concentration (AC50) was 20.1 µM (active) in test [1]; 61.3 µM (active) in test [4]; 57.6 µM (active) in test [5]; 14.8 µM (active) in test [6]; 8.11 µM (active) in [7]; 22 µM (active) in test [8]. Moreover, the molecule was called inactive in test [3] and in test [9].

The values are drawn from PubChem BioAssay (EPA / NIEHS).
